PubChem BioAssay (NCATS)
Calls of active or inactive are those of the source. No rule for the calls is given here.

Tested on: HIV-1 nucleocapsid protein NCp7 (binding to TG oligonucleotide)
Assay: HIV Nucleocapsid (AID 346);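 also: potency is for inhibitors that block NC binding and lower polarization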
Conditions: HIV-1 NC / fluorescein-TGTGTGTG probe, fluorescence polarization
Outline: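 Reagents dispensed (10 nM TG4xF, 100 nM HIV-1 NC), plates spun, compounds pin-transferred, then incubated 1 hr at room temperature before FP imaging. Buffer: Hepes pH 7.5, 250mM NaCl, 1uM ZnCl2, 100 uM TCEP, 5 mM 2-mercaptoethanol.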
Potency is read from the fitted curve at half-maximal effect.

SMILES | Potency
COc1cccc(-c2cc(NCc3cccnc3)ncn2)c1 | > 20 µM (inactive)
c1ccc(CNc2cc(-c3cccnc3)ncn2)cc1 | > 20 µM (inactive)
c1ccc2c(NCCN3CCOCC3)nc(-c3ccc4c(c3)OCO4)nc2c1 | > 20 µM (inactive)
O=c1cnc2cnc(N3CCNCC3)nc2n1CCc1ccccc1 | > 20 µM (inactive)
COc1cccc(-c2nc(Nc3ccncc3)c3ccccc3n2)c1 | > 20 µM (inactive)
CN1CCN(c2ncnc3ccc(-c4cccc(NS(C)(=O)=O)c4)cc23)CC1 | > 20 µM (inactive)
CN(C)Cc1ccccc1-c1cncnc1Nc1ccc(F)cc1 | > 20 µM (inactive)
Cn1cccc1C(=O)N1CCC[C@@]2(CCN(C(=O)Nc3cccc(F)c3)C2)C1 | > 20 µM (inactive)
O=C(Nc1ccccc1)N1CC2(CCN(S(=O)(=O)c3ccccc3)CC2)C1 | > 20 µM (inactive)
Clc1ccccc1-c1nccc(NCc2cccs2)n1 | > 20 µM (inactive)
COc1ncc2nc(-c3ccccc3)c(=O)n(-c3ccccc3)c2n1 | > 20 µM (inactive)
CC(C)CN1CCCC2(CCN(S(=O)(=O)c3ccccc3)CC2)C1 | > 20 µM (inactive)
c1ccc(CNc2cc(-c3ccoc3)ncn2)cc1 | > 20 µM (inactive)
O=C(Nc1cccc(F)c1)N1CC2(CCN(C(=O)c3ccco3)CC2)C1 | > 20 µM (inactive)
COc1ncc2nc(-c3ccccc3)c(=O)n(Cc3cccs3)c2n1 | > 20 µM (inactive)
N#Cc1cccc(-c2cc(NCc3cccnc3)ncn2)c1 | > 20 µM (inactive)
